Assay results published in PubChem BioAssay (NCI).
Several values for one entry are separate records, joined by “and”; a condition that tells them apart may be missing. Equal entries are not always repeated. About 79,000 compounds went through this panel and 15% of them were active in at least one assay; those are over-represented in the sample as a whole. The source holds several records for some structures; these can differ, active in one and inactive in another. Activity calls are given as the source filed them. No stated cut-off is given here; in the data, active means growth inhibition above about 70%; inactive means the rest.

What was measured:
[1] = NCI Yeast Anticancer Drug Screen. Data for the rad50 strain (AID 155);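 further: 0% = growth of vehicle-only cultures of the same strain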; settings: S. cerevisiae rad50 strain growth inhibition; at 50.0 µM; stronger effect = higher value
How it was run: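 Readout: growth inhibition relative to vehicle-treated cultures. Compound exposure was carried out in a genetically defined yeast strain deficient in DNA damage repair.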

[2] = NCI Yeast Anticancer Drug Screen. Data for the mec2-1 strain (AID 157); settings: S. cerevisiae mec2-1 strain, at 50.0 µM, stronger effect = higher value
How it was run: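 Compounds were applied to mec2-1 yeast cells. Their growth was then compared with that of vehicle-treated cultures to give growth inhibition.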

[3] = NCI Yeast Anticancer Drug Screen. Data for the sgs1 mgt1 strain (AID 161);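 further: 0% = growth of cultures given vehicle only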; settings: S. cerevisiae sgs1 mgt1 strain, at 50.0 µM, stronger effect = higher value
How it was run: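 Percent growth inhibition was derived by comparing compound-exposed mutant yeast with vehicle-exposed cultures. The strain carries alterations in DNA damage repair.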

[4] = NCI Yeast Anticancer Drug Screen. Data for the cln2 rad14 strain (AID 165);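 further: 0% = growth equal to vehicle treated cultures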; settings: S. cerevisiae cln2 rad14 strain, at 50.0 µM, stronger effect = higher value
How it was run: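 Strain: cln2 rad14 yeast, altered in cell cycle control and DNA damage repair. Read-out: growth inhibition vs vehicle.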

[5] = NCI Yeast Anticancer Drug Screen. Data for the bub3 strain (AID 167); settings: S. cerevisiae bub3 mutant strain, at 50.0 µM, stronger effect = higher value
How it was run: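 Readout: yeast growth inhibition, expressed relative to vehicle-only wells. The test organism is a mutant strain from a panel with lesions in DNA repair or checkpoint genes.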

[6] = NCI Yeast Anticancer Drug Screen. Data for the mlh1 rad18 strain (AID 175); settings: S. cerevisiae mlh1 rad18 strain growth inhibition; at 50.0 µM; stronger effect = higher value
How it was run: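 A repair-deficient yeast strain is exposed to test compound, and growth is scored relative to vehicle-treated controls.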

| SMILES | growth inhibition [1] | growth inhibition [2] | growth inhibition [3] | growth inhibition [4] | growth inhibition [5] | growth inhibition [6] |
| --- | --- | --- | --- | --- | --- | --- |
| O=C(CC(=O)Nc1ccccc1)Nc1ccccc1 | -3.55% (inactive) and 32.1% (inactive) | -21% (inactive) and 0.2% (inactive) | -5.95% (inactive) and 23.4% (inactive) | 8.5% (inactive) and 5.5% (inactive) | -28.6% (inactive) and -1.65% (inactive) | -5.55% (inactive) and 20.8% (inactive) |
| Cc1ccc(C(O)(C(F)(F)F)C(O)(c2ccc(C)cc2)C(F)(F)F)cc1 (stereo not given) | 36.8% (inactive) and 99.2% (active) | 1.9% (inactive) and 99.5% (active) | -12.8% (inactive) and 99.3% (active) | -10.2% (inactive) and 99.4% (active) | -8.85% (inactive) and 99.3% (active) | -5.75% (inactive) and 99% (active) |
| COc1ccc(Cc2c3cc(O)c(=O)cc-3ccn2C)cc1OC | 2.75% (inactive) and 47.7% (inactive) | 14.2% (inactive) and 24.5% (inactive) | 23.4% (inactive) and 22.3% (inactive) | 32.2% (inactive) and 8.35% (inactive) | 29.2% (inactive) and 5.5% (inactive) | 28.1% (inactive) and 17.9% (inactive) |
| NC1CCC(N)CC1 (stereo not given) | 7.75% (inactive) and 9.05% (inactive) | 10% (inactive) and -5.85% (inactive) | 0.2% (inactive) and 0.75% (inactive) | -11.8% (inactive) and -16.1% (inactive) | 8.65% (inactive) and 10.4% (inactive) | -6.35% (inactive) and 1.4% (inactive) |
| C/C=C(\C)c1cc(=O)c2c(C)cc3c(c2o1)C(=O)c1c(O)c(C2CC(C)(N(C)C)C(O)C(C)O2)cc(C2CC(N(C)C)C(O)C(C)O2)c1C3=O (stereo not given) | 1.95% (inactive) and 21.3% (inactive) | -16% (inactive) and 10.7% (inactive) | 14.6% (inactive) and 17.4% (inactive) | 3.4% (inactive) and 25.8% (inactive) | 8.2% (inactive) and 9.4% (inactive) | -5.8% (inactive) and 10.2% (inactive) |
| CC(C)c1ccc2c(c1)CC[C@H]1[C@](C)(C#N)CCC[C@]21C | 1.1% (inactive) and 0.25% (inactive) | -20.8% (inactive) and -11.4% (inactive) | 0.6% (inactive) and -17.2% (inactive) | -28.4% (inactive) and -20.4% (inactive) | 1.25% (inactive) and 13.2% (inactive) | 9.85% (inactive) and 34.7% (inactive) |
| O=C(O)/C=C/C(=O)Nc1ccccc1 | -4.8% (inactive) and -26.8% (inactive) | -18.7% (inactive) and -22% (inactive) | -11.8% (inactive) and -14.3% (inactive) | 0.25% (inactive) and -30.4% (inactive) | -2.8% (inactive) and -10.2% (inactive) | 4.15% (inactive) and -1.65% (inactive) |
| ClCC(CCl)(CCl)CCl | 24.6% (inactive) and 1.15% (inactive) | 6.95% (inactive) and -12.9% (inactive) | 13.4% (inactive) and 7.95% (inactive) | 6% (inactive) and 20.1% (inactive) | 12.3% (inactive) and -0.2% (inactive) | 5.85% (inactive) and 1.45% (inactive) |
| COc1ccc2c(c1)-c1nn(CCCN(C)C)c3ccc([N+](=O)[O-])c(c13)N2 | 76.2% (active) and 67.2% (inactive) | 8% (inactive) and 12.3% (inactive) | 23.9% (inactive) and -28.4% (inactive) | 10.7% (inactive) and 20.6% (inactive) | 27.8% (inactive) and -60.1% (inactive) | 39.7% (inactive) and 28.5% (inactive) |
| CN(C)CC1CCCC(CN2CCCCC2)C1=O (stereo not given) | -13.3% (inactive) and -7.95% (inactive) | -37.8% (inactive) and 9.7% (inactive) | -33.5% (inactive) and 8.2% (inactive) | 4.6% (inactive) and -38.9% (inactive) | -11.6% (inactive) and -9.5% (inactive) | -6.4% (inactive) and 9.4% (inactive) |
| CN(C)CC1COC2Cc3ccccc3C1O2 (stereo not given) | -43.2% (inactive) and -0.75% (inactive) | -22.1% (inactive) and -20.2% (inactive) | -17.2% (inactive) and -1.65% (inactive) | -46.1% (inactive) and 20.9% (inactive) | -19.1% (inactive) and 21.5% (inactive) | -29.3% (inactive) and 1.95% (inactive) |
| Cc1ccc(S(=O)(=O)NN=C2C(C)(C)CC2(C)C)cc1 | -21.9% (inactive) and 21.2% (inactive) | 1.15% (inactive) and -11.8% (inactive) | 8.55% (inactive) and 6.6% (inactive) | 13.9% (inactive) and -23.5% (inactive) | 6.15% (inactive) and -2.85% (inactive) | -24.8% (inactive) and 3.65% (inactive) |
| Oc1ccc[n+](Cc2ccccc2)c1 | -7.85% (inactive) and -26.4% (inactive) | -24.1% (inactive) and -43.9% (inactive) | -47.3% (inactive) and -12.4% (inactive) | 7.35% (inactive) and 24.6% (inactive) | -49.5% (inactive) and -22.8% (inactive) | -21.8% (inactive) and -11.4% (inactive) |
| COc1ccc(C(O)c2nccn2C)c(OC)c1 (stereo not given) | -17.6% (inactive) and -23.8% (inactive) | -3.55% (inactive) and -10.8% (inactive) | -0.3% (inactive) and -6.2% (inactive) | 14.7% (inactive) and 10.1% (inactive) | 20.1% (inactive) and 21% (inactive) | 5.35% (inactive) and -6.35% (inactive) |
| COC12C=CC(CC1)C(C)(C)C2O (stereo not given) | 7.6% (inactive) and 0.25% (inactive) | -0.75% (inactive) and -7.75% (inactive) | -1.55% (inactive) and -2.25% (inactive) | -11% (inactive) and -14.2% (inactive) | 7.85% (inactive) and 14.7% (inactive) | 4.25% (inactive) and 1.9% (inactive) |
| O=C1CC(=P(c2ccccc2)(c2ccccc2)c2ccccc2)C(=O)O1 | 24.1% (inactive) and -0.65% (inactive) | 24.5% (inactive) and -1% (inactive) | 13.2% (inactive) and 0% (inactive) | 14.7% (inactive) and 9.8% (inactive) | 10.8% (inactive) and -4.15% (inactive) | 12.2% (inactive) and 5.5% (inactive) |
| O=[N+]([O-])c1ccccc1S(=O)(=O)Oc1ccccc1 | 10.1% (inactive) and 54.7% (inactive) | 2.5% (inactive) and -9.2% (inactive) | 5.45% (inactive) and 46.3% (inactive) | -12.9% (inactive) and 1% (inactive) | -8.65% (inactive) and -14.5% (inactive) | 5.25% (inactive) and 32.4% (inactive) |
| N/N=C(/C(=O)c1ccccc1)c1ccccc1 | -10% (inactive) and 18% (inactive) | 5.4% (inactive) and 10% (inactive) | 5.4% (inactive) and 0.5% (inactive) | 11.6% (inactive) and -56% (inactive) | -3.1% (inactive) and -1.85% (inactive) | 10.2% (inactive) and 7.9% (inactive) |
| O=C(CCCOc1ccc(Cl)cc1Cl)NC(Cc1c[nH]c2ccccc12)C(=O)O (stereo not given) | -1.3% (inactive) and 1.5% (inactive) | 0.15% (inactive) and -1.95% (inactive) | 4.3% (inactive) and -3.6% (inactive) | 19.1% (inactive) and 18.7% (inactive) | -17.6% (inactive) and -17.1% (inactive) | 7.2% (inactive) and 10.7% (inactive) |
| COC(=O)C1(C)CCCC2(C)c3cc(OC)ccc3C=CC12 (stereo not given) | 14.5% (inactive) and 6.75% (inactive) | -1.8% (inactive) and 8.1% (inactive) | -0.6% (inactive) and 2.55% (inactive) | -0.6% (inactive) and 4.75% (inactive) | 2.5% (inactive) and 21.5% (inactive) | 4.45% (inactive) and 1.2% (inactive) |
